Some test systems named below: T-47D breast; BT-549 breast; MDA-MB-435 melanoma; SW-620 colon; MCF7 breast; HCT-116 colon; KM12 colon; HCC-2998 colon.
Experiment in all cases: NCI-60 one-dose screen, 48 h (100 = growth as untreated, 0 = no growth, -100 = all killed)
What all share (details): 10 µM unless noted

Compounds without any hit were thinned out: in the full panel of roughly 83,000, 20% have a hit.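 Negative percent growth values reflect cell death: -40 means 40% of the cells present at the start died, and -100 means all died.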 Values without a mark were called inactive. The source made the active and inactive calls. Rule for the calls: active = growth percent below 10; inactive = the rest.

From PubChem BioAssay (NCI) come the findings set out here.

For `CO[C@H]1/C=C(/C)CCC[C@H](C)[C@H](O)[C@@H](C)C(=O)C(C)(C)[C@@H](O)CC(=O)O[C@@H]1/C(C)=C/c1csc(C)n1`, the growth in the assay on T-47D breast was 42.3%; with BT-549 breast, 32.3%; with MDA-MB-435 melanoma, -34.8% (active); with SW-620 colon, 33.8%; with MCF7 breast it was 20.4%; with HCT-116 colon it was 9.39% (active). For the same compound, the growth in the assay with KM12 colon is 5.07% (active).

Take `O=C1c2cccc(NCCN=Cc3cc(O)ccc3O)c2C(=O)c2c(NCCN=Cc3cc(O)ccc3O)cccc21`: the growth in the assay on T-47D breast is -2.29% (active); with BT-549 breast it was 41.7%; in the assay on MDA-MB-435 melanoma, -5.74% (active); in the assay with SW-620 colon, -68.7% (active); in the assay on MCF7 breast it was -59.6% (active); in the assay on HCT-116 colon, -17.3% (active). The growth in the assay with KM12 colon was -71.3% (active).

In the case of `CCCc1cc(NC)nc(S(=O)(=O)CC)n1`, the growth is 111% in the assay with T-47D breast; 105% with BT-549 breast; 104% in the assay on MDA-MB-435 melanoma; 105% with SW-620 colon; 92.1% with MCF7 breast; 100% in the assay on HCT-116 colon. Also, the growth with KM12 colon was 113%.

Consider `COc1ccc(/C=N/NC(=O)CCN2c3ccccc3Sc3ccccc32)cc1`, for which the growth in the assay with T-47D breast is 81.5%; in the assay with BT-549 breast, 84.8%; in the assay with MDA-MB-435 melanoma, 8.72% (active); in the assay with SW-620 colon it was 57.4%; with MCF7 breast, 42.7%; in the assay on HCT-116 colon, 69.4%. The figures for the growth with HCC-2998 colon and in the assay with KM12 colon were 92.3% and 53.8%, respectively.

For `CCOC(=O)CNP(=O)(OC[C@@H](Cc1ccccc1)NC(=O)c1cc2ccccc2s1)Oc1ccccc1` (some centres not stated), the growth in the assay with T-47D breast was 55.3%; in the assay with BT-549 breast it was 74.6%; with MDA-MB-435 melanoma, 8.66% (active); in the assay with SW-620 colon it was 47.3%; with MCF7 breast it was 51.2%; in the assay on HCT-116 colon it was 71.9%. In the assay with KM12 colon, the growth is 42.3%.

As to `O=C(Nc1cccc([N+](=O)[O-])c1)c1cc2ccccc2cc1O`, the growth is 3.67% (active) in the assay on T-47D breast; -7.42% (active) with BT-549 breast; -1.29% (active) in the assay with MDA-MB-435 melanoma; 6.15% (active) with SW-620 colon; -4.92% (active) in the assay with MCF7 breast; 7.4% (active) in the assay with HCT-116 colon. Also, the growth in the assay on KM12 colon was -10.3% (active).

As to `CCn1c(SCC(=O)c2ccc(Br)cc2)nnc1-c1ccncc1`, the growth in the assay with T-47D breast is 105%; in the assay with BT-549 breast, 116%; in the assay on MDA-MB-435 melanoma it was 102%; in the assay with SW-620 colon, 102%; in the assay on MCF7 breast it was 92.6%; with HCT-116 colon, 105%. In addition, in the assay on KM12 colon, the growth is 106%.

Consider `COc1cc(-c2cc(-c3ccc(N(C)C)cc3)nc(N3CCC(O)CC3)c2C#N)cc(OC)c1OC`, for which the growth in the assay on T-47D breast was 8.21% (active); in the assay on BT-549 breast, 30.6%; in the assay with MDA-MB-435 melanoma it was -18.5% (active); in the assay on SW-620 colon it was 21.1%; in the assay with MCF7 breast, 0.557% (active); with HCT-116 colon, -38.9% (active). In the assay on KM12 colon, the growth was -0.387% (active).

Turning to `COc1ccc2c3c([nH]c2c1)C(=O)c1nc(C)ccc1C3=O`, the growth in the assay with T-47D breast was 48.5%; in the assay with BT-549 breast it was 71.7%; in the assay with MDA-MB-435 melanoma it was -76.2% (active); with SW-620 colon, 42.8%; in the assay with MCF7 breast it was 41%; in the assay on HCT-116 colon it was 30.3%. For the same compound, the growth in the assay on KM12 colon was 36.6%.

Regarding `Cc1cc(N)c2cc(NC(=O)/C=C\c3ccccc3Cl)ccc2n1`, the growth was -58.1% (active) with T-47D breast; -72.8% (active) with BT-549 breast; -80.5% (active) with MDA-MB-435 melanoma; -91.2% (active) with SW-620 colon; -82.4% (active) with MCF7 breast; -73% (active) in the assay on HCT-116 colon. For the same compound, in the assay with KM12 colon, the growth was -83.8% (active).

On to `COc1ccc2[nH]cc(C(c3cc(F)cc(F)c3)c3c[nH]c4ccc(OC)cc34)c2c1`, for which the growth in the assay with T-47D breast was 43.1%; in the assay on BT-549 breast, 183%; with MDA-MB-435 melanoma it was 93.4%; in the assay with SW-620 colon it was 81.6%; in the assay with MCF7 breast, 55.4%; in the assay on HCT-116 colon it was 52.9%. The growth in the assay with KM12 colon is 83.6%.

With `O=C1CNC(c2ccccc2)C(c2ccccc2)N1` (configuration not stated), the growth with T-47D breast is 104%; in the assay with BT-549 breast it was 82.8%; in the assay on MDA-MB-435 melanoma, 105%; with SW-620 colon, 98.5%; with MCF7 breast, 91.8%; in the assay with HCT-116 colon, 93%. The growth in the assay with KM12 colon is 100%.

As for `CCOC(=O)c1nc(Nc2ccc(NC(=O)Nc3ccc(F)cc3)cc2)c2ccccc2n1`, the growth is 99.2% with T-47D breast; 106% in the assay on BT-549 breast; 101% in the assay with MDA-MB-435 melanoma; 96.9% in the assay with SW-620 colon; 96.5% in the assay on MCF7 breast; 101% in the assay with HCT-116 colon. Moreover, the growth in the assay on KM12 colon is 102%.

For the compound `Cn1ccc2c3c(ccc21)CC3=O`, the growth is 105% in the assay on T-47D breast; 106% in the assay with BT-549 breast; 106% in the assay with MDA-MB-435 melanoma; 108% in the assay with SW-620 colon; 107% in the assay on MCF7 breast; 101% in the assay on HCT-116 colon. Further, the growth with KM12 colon was 112%.

As to `Cc1ccc2c(n1)C(=O)c1[nH]c3ccccc3c1C2=O`, the growth is 23.2% with T-47D breast; 58.5% with BT-549 breast; -87.6% (active) with MDA-MB-435 melanoma; 48.3% with SW-620 colon; 31.2% in the assay with MCF7 breast; 22% in the assay on HCT-116 colon. In the assay with KM12 colon, the growth is 37%.

For the compound `COC(=O)c1cc(-c2ccc(S(C)(=O)=O)cc2)[nH]c1N/N=C/c1c(Cl)cccc1Cl`, the growth with T-47D breast was 31.2%; in the assay on BT-549 breast it was 70.7%; with MDA-MB-435 melanoma it was -69.7% (active); with SW-620 colon, 15%; in the assay with MCF7 breast, -5.62% (active); in the assay with HCT-116 colon it was 11.4%. Moreover, in the assay with KM12 colon, the growth was 20.6%.

`Cc1cccc(N2CCN(CC(O)COc3ccc(Cl)cc3)CC2)c1` (configuration not stated): the growth is 94.4% with T-47D breast; 100% in the assay with BT-549 breast; 84.1% in the assay on MDA-MB-435 melanoma; 103% with SW-620 colon; 121% in the assay with MCF7 breast; 89.9% in the assay on HCT-116 colon. Further, in the assay on KM12 colon, the growth is 97.1%.

`CC(=O)c1cc(O)c2ccccc2c1O`: the growth in the assay with T-47D breast is 87.1%; in the assay with BT-549 breast it was 91.7%; in the assay with SW-620 colon, 108%; in the assay with MCF7 breast, 75.2%; in the assay with HCT-116 colon, 95.4%; with HCC-2998 colon, 166%. Moreover, the growth with KM12 colon was 106%.

Take `COc1ccc2cc(-c3ccc(NC(C)=O)c(=O)o3)ccc2c1`: the growth is 87.3% with T-47D breast; 101% in the assay with BT-549 breast; 96.6% in the assay with SW-620 colon; 89.9% with MCF7 breast; 90.3% in the assay on HCT-116 colon; 102% in the assay with HCC-2998 colon. The growth with KM12 colon is 97%.

As to `CC(C)c1ccc(NC(=O)Nc2ccc(NC(=O)CCCC(=O)NOCc3ccccc3)cc2)cc1`, the growth was 59.3% in the assay on T-47D breast; 106% with BT-549 breast; 107% in the assay on SW-620 colon; 80.2% with MCF7 breast; 93.4% in the assay on HCT-116 colon; 66% in the assay with HCC-2998 colon. In addition, in the assay on KM12 colon, the growth is 94.4%.

As for `CCc1ccc(C(=O)/C=C/C23c4ccccc4C(c4ccccc42)C2C(=O)NC(=O)C23)cc1` (configuration not stated), the growth is 21.9% in the assay on T-47D breast; -7.29% (active) in the assay on BT-549 breast; 8.84% (active) with SW-620 colon; 16.6% in the assay with MCF7 breast; -40% (active) with HCT-116 colon; 24.5% in the assay on HCC-2998 colon. For the same compound, in the assay with KM12 colon, the growth was 11.2%.

Take `CCN(c1ccc(Cl)cc1)c1nc(-c2ccc([N+](=O)[O-])cc2)cs1`: the growth in the assay with T-47D breast is 77.2%; with BT-549 breast, 115%; in the assay on MDA-MB-435 melanoma, 103%; with SW-620 colon, 91.7%; with HCT-116 colon it was 97.9%; in the assay with HCC-2998 colon, 98.7%. Besides, in the assay on KM12 colon, the growth is 93.2%.

Regarding `N#CC1C=CN(CC(N)=O)c2ccc3cccnc3c21` (configuration not stated), the growth in the assay with T-47D breast was 90.9%; in the assay on BT-549 breast, 102%; with SW-620 colon it was 104%; with MCF7 breast it was 85.8%; with HCT-116 colon, 94.8%; in the assay on HCC-2998 colon it was 106%. Moreover, in the assay on KM12 colon, the growth was 105%.

For the compound `CCN(CC)CCSc1nc(-c2ccccc2)c(C#N)c(=O)[nH]1`, the growth in the assay with T-47D breast was 93.8%; in the assay on BT-549 breast, 94.9%; in the assay on SW-620 colon it was 94.4%; with MCF7 breast it was 104%; in the assay with HCT-116 colon, 105%; in the assay on HCC-2998 colon, -6.88% (active). In addition, in the assay on KM12 colon, the growth was 118%.

Consider `COc1ccc(-c2nc(SCC(C)C)nc(N/N=C\c3ccc(F)cc3)c2C#N)cc1`, for which the growth is 80.7% with T-47D breast; 89.9% in the assay on BT-549 breast; 67.9% in the assay with SW-620 colon; 81.2% in the assay with MCF7 breast; 60% with HCT-116 colon; 104% in the assay on HCC-2998 colon. For the same compound, the growth with KM12 colon was 97.4%.

For the compound `O=C(N/N=C/c1ccc(F)cc1)c1ccc(C(F)(F)F)nc1Nc1cccc(C(F)(F)F)c1`, the growth in the assay with T-47D breast was -3.3% (active); in the assay with BT-549 breast, 1.7% (active); with MDA-MB-435 melanoma, 24.8%; with SW-620 colon, 5.48% (active); in the assay on MCF7 breast, -18.6% (active); in the assay with HCT-116 colon, 10.1%. Also, in the assay on KM12 colon, the growth is -4.29% (active).

For the compound `CC1Cc2c(Cl)ncnc2N(C)c2ccc(F)cc21` (configuration not stated), the growth with T-47D breast was 92.5%; in the assay with BT-549 breast it was 108%; in the assay on SW-620 colon, 106%; in the assay on MCF7 breast, 97.9%; with HCT-116 colon it was 87.5%; with HCC-2998 colon, 103%. The growth in the assay with KM12 colon is 99.9%.

With `COc1ccc(N2CCC(=O)NC2=S)cc1`, the growth in the assay with T-47D breast is 102%; in the assay on BT-549 breast it was 101%; in the assay on SW-620 colon, 96.8%; in the assay on MCF7 breast, 95.2%; with HCT-116 colon, 105%; with HCC-2998 colon, 95.9%. Also, the growth with KM12 colon is 106%.
